Hits are enriched below; roughly 12% of the tested compounds scored in any of these assays.
PLK1 PBD block – qHTS for Inhibitors of PLK1-PDB (polo-like kinase 1 - polo-box domain): Primary Screen | Serine/threonine-protein kinase PLK1 (Homo sapiens), P53350 | Plk1 PBD binding of FITC phosphopeptide, fluorescence polarization | Potency, µM, inactives show max response, negative = inhibition, hits mostly inhibitors | 360,000 compounds, 2.8% hits | AID 720504, 2013; note: potency is the fitted concentration of half-maximal effect; series mostly up to about 57 µM; % is set by controls: 0 for no effect and ±100 for the full control effect; nearly all actives have a fitted effect of over 65% in size
G9a block – qHTS Assay for Inhibitors of Histone Lysine Methyltransferase G9a; G9a H3K9 monomethylation, AlphaScreen, 2 h; 350,000 compounds, 8.8% hits; AID 504332, 2011; Histone-lysine N-methyltransferase EHMT2 (Homo sapiens), Q96KQ7; Potency, µM (titrated, usually from 102 µM), inactives show at the top dose activity, negative = inhibition, actives largely listed as inhibitors; note: potency is the fitted concentration of half-maximal effect; % is set by controls: 0 for no effect and ±100 for the full control effect; nearly all actives have a fitted effect of over 75% in size
Target sequence (Q96KQ7 913-1193 limits assumed): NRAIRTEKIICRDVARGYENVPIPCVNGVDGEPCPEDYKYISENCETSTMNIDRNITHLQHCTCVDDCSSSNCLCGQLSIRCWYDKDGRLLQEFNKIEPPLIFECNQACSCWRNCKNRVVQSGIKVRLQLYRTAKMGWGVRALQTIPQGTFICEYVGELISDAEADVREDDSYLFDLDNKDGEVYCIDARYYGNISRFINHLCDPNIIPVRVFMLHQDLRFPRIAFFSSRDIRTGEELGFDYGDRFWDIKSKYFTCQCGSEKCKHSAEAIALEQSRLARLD
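G9a (20 nM) was preincubated 15 min with compound, then reacted 2 h at room temperature with 500 nM biotin-H3K9 peptide and 20 µM SAM. Monomethyl-H3K9 detected by AlphaScreen using anti-H3K9me1 antibody.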
HP1b binding inh – HTS for Inhibitors of HP1-beta Chromodomain Interactions with Methylated Histone Tails | Chromobox protein homolog 1 (Homo sapiens), P83916 | Potency, µM (top dose mostly 114 µM), for inactives: at the highest dose activity change, negative = inhibition, usual class: inhibitors | AlphaScreen HP1-beta / biotin-H3K9me3 peptide binding | AID 540317, 2011 | 390,000 compounds, 0.56% hits; note: potency is the fitted concentration of half-maximal effect; nearly all actives have a fitted effect of over 70% in size
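AlphaScreen: HP1-beta (50 nM) preformed 30 min with biotin-H3(1-18)K9me3 peptide (50 nM) in PBS pH 7.4, 0.01% Tween-20. Compound added for 30 min at RT, then streptavidin donor/nickel chelate acceptor beads (10 ug/mL) for 30 min.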
PI5P4Ka inh – qHTS for Inhibitors of phosphatidylinositol 5-phosphate 4-kinase (PI5P4K); 330,000 compounds, 1.2% hits; AID 652105, 2013; PI5P4Kalpha enzyme, ADP-Glo luminescence, 60 min; active compounds read low; Phosphatidylinositol 5-phosphate 4-kinase type-2 alpha (Homo sapiens), P48426; max response, %; active = max response of -50% or lower; inconclusive = between -30% and -50%; inactive = -30% or higher; note: value at the top dose of about 77 µM; % is set by controls: 0 for no effect and ±100 for the full control effect
Target sequence (P48426 whole entry, looked up): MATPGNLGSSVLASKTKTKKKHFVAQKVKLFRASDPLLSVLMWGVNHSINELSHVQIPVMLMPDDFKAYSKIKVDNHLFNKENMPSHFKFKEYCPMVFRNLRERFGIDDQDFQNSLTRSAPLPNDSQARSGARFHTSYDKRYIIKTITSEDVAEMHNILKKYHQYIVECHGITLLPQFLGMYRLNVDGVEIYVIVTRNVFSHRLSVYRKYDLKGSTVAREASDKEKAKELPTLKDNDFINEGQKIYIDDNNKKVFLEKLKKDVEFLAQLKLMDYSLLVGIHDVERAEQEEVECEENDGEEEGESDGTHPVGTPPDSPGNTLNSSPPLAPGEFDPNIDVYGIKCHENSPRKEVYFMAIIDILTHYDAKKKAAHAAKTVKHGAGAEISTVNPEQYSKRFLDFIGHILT
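Quantitative HTS of the MLSMR library against PI5P4Kalpha with substrate. ATP added last at 5 microM final; room temperature, 60 minutes. Remaining ATP depleted, ADP converted and read as luminescence.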
JMJD2A Tudor inh – qHTS Assay for Inhibitors of JMJD2A-Tudor Domain; Lysine-specific demethylase 4A (Homo sapiens), O75164; AlphaScreen JMJD2A-Tudor / H3K4me3 peptide binding; Potency, µM (series often up to 114 µM), for inactives: top-dose activity change, negative = inhibition, hits mostly inhibitors; 390,000 compounds, 4.4% hits; note: potency is the fitted concentration of half-maximal effect; % is set by controls: 0 for no effect and ±100 for the full control effect; nearly all actives have a fitted effect of over 50% in size
BAZ2B block – qHTS Assay for Inhibitors of BAZ2B | Bromodomain adjacent to zinc finger domain protein 2B (Homo sapiens), Q9UIF8 | AlphaScreen BAZ2B-H3K14Ac peptide displacement | Potency, µM (doses to about 114 µM), for the others: top-dose activity change, negative = inhibition, most hits filed as inhibitors | 360,000 compounds, 4.4% hits | AID 504333, 2011; note: potency is the fitted concentration of half-maximal effect; % is set by controls: 0 for no effect and ±100 for the full control effect; nearly all actives have a fitted effect of over 60% in size
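AlphaScreen displacement: compounds (up to 110uM) incubated 30 min at room temperature with a preformed 50 nM BAZ2B/50 nM biotinylated H3K14Ac peptide complex in PBS pH 7.4 with Tween-20. Donor and acceptor beads at 10 ug/mL final added, 20 min light-protected before reading.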
* marks the source's active call; other numbers are inactive results; ? = inconclusive; · = no result shown; ! = not active in a repeat; [ ] = dose if it differs, or a comment. Unless noted, calls come from the whole dose curve; as a rule, active = well fitted curve in the direction sought with a large enough effect; inconclusive = small, poorly fitted or top-dose-only effect, or another doubt; inactive = no such curve, though single readings can be large; an effect the other way counts as inactive or inconclusive.

SMILES	PLK1 PBD block	G9a block	HP1b binding inh	PI5P4Ka inh	JMJD2A Tudor inh	BAZ2B block
Cc1ccc(S(=O)(=O)N(C)S(=O)(=O)c2ccc(C#N)cc2)cc1	·	45µM*	·	·	·	-2%
CC(=O)NCCNc1nc(-c2cccnc2)nc2ccccc12	·	-43%[0.501 µM]	·	·	·	·
COc1ccc2c(c1)C(=O)/C(=C/C=C/c1ccccc1)CC2	-17%	32µM*	29%	-3	-28%[57.1 µM]	7%
Cn1c(SCC(=O)c2ccccc2)nnc1-c1cnccn1	-8%	20µM*	?	·	25µM*	?
COc1cc(C(CC(=O)Nc2cccc(C(C)=O)c2)N2Cc3ccccc3C2=O)cc(OC)c1OC (stereo not drawn)	·	-11%[59 µM]	28%	·	-12%	-8%
Cc1cc(OCC(O)CN2CCN(C)CC2)ccc1C(C)C (stereo not drawn)	0%	89µM*	12%	-4	-16%	-2%
CCc1cc2c(cc3c(=O)n(CC(=O)N4CCCCC4)ncn32)s1	·	22%[59 µM]	58%	·	-2%	27%
O=C(Nc1cccc(Cl)c1)c1ccccc1	-13%	8%[12.7 µM]	46%	8	-4%	5%
O=C(N/N=C/c1c(O)n(-c2ccccc2Cl)c(=O)c2ccccc12)C1COc2ccccc2O1 (stereo not drawn)	40%	-18%	10%	-53*	?	-1%
COc1ccc(-n2c(Cc3cccn3C)nnc2SCC(=O)Nc2cccc(OC)c2)cc1	-1%	50µM*	11%	1	-34%	?
CCCc1nnc2n1N=C(c1ccc([N+](=O)[O-])cc1)CS2	0%	71µM*	21%	2	-9%	-27%
O=C(/C=C/c1c(F)cccc1Cl)Nc1ccc(S(=O)(=O)Nc2ncccn2)cc1	-15%	?	22%	3	-8%	-3%
O=C(CCC1CCCC1)NNC(=O)c1ccc(F)cc1	1%	?	24%	3	2%	-2%
Cn1c(SCC(=O)N/N=C/C=C/c2ccco2)nc2ccccc21	-23%	7.1µM*	-14%	?	?	45µM*
Cc1cc(C)cc(OCC(=O)Nc2nc3c(s2)CC(C(C)(C)C)CC3)c1 (stereo not drawn)	·	-7%[59 µM]	15%	·	-8%	-3%
COc1ccc(CNC(=O)CSc2nc3ccc(C)cc3[nH]2)cc1	-4%	-16%	71%	8	-20%	3%
COc1ccc(N2CCN(C(=O)COC(=O)CCOc3ccc(C(C)(C)C)cc3)CC2)cc1	0%	-42%	20%	11	-1%	-10%
Cc1sc(NC(=S)Nc2ccc(F)cc2)c(C(N)=O)c1C	?	28µM*	-10%	-8	-6%[11.4 µM]	-15%
O=C(O)c1ccc(N=Nc2c(O)ccc3ncccc23)cc1	-14%	10µM*	?	?	7.9µM*	1.6µM*
Oc1ccc(Br)cc1C1C=C(c2ccc3c(c2)OCO3)NC(c2ccc(F)c(Br)c2)N1 (stereo not drawn)	·	·	23%	·	?	·
Cc1nc(-c2ccc(S(=O)(=O)NCc3ccc(N(C)C)cc3)cc2)co1	·	?	-8%[57 µM]	·	50µM*	40µM*
O=C(Cc1ccccc1)Nc1cccc(N2CCCC2)c1	-10%	-2%[12.7 µM]	-17%	-6	?	-37%
CC[C@]12c3[nH]c4cc(-c5ccco5)ccc4c3CCN1C(=O)[C@@H](CC(=O)NCC13CC4CC(CC(C4)C1)C3)C[C@@H]2C(=O)N1CCN(C(=O)c2ccco2)CC1	-3%	·	18%	-51*	-33%	·
Cc1ccc(S(=O)(=O)c2nc(-c3ccco3)oc2SC(C)C)cc1	-22%	45µM*	14%	?	-16%	-14%
COCCNC(=O)C1CCCN(Cc2cccc(C#N)c2)CC1 (stereo not drawn)	3%	·	·	0	·	·
SMILES	PLK1 PBD block	G9a block	HP1b binding inh	PI5P4Ka inh	JMJD2A Tudor inh	BAZ2B block
O=C(CC1Nc2cccc3cccc(c23)NC1=O)Nc1ccc(F)cc1 (stereo not drawn)	-1%	?	-13%	-18	-27%	?
COc1cccc(NC(=O)CSc2nnc(Cc3cccn3C)n2-c2ccc(F)cc2)c1	-5%	?	13%	6	?	50µM*
COCCNC(=O)CN1CCN(S(=O)(=O)c2ccc3c(c2)CCCC3)CC1	-2%	-2%[12.7 µM]	25%	6	-8%	8%
COc1cccc(C2C(C(C)=O)=C(O)C(=O)N2CCNCCO)c1 (stereo not drawn)	·	24%[12.7 µM]	·	·	·	-17%
COc1ccc(OC)c(S(=O)(=O)Nc2ccc(-c3ccc4nncn4n3)cc2)c1	27µM*	13µM*	?	-20	-1%	0%
O=C(NC1CC(=O)N(c2cccc(F)c2)C1)C1CCCC1 (stereo not drawn)	·	-1%[59 µM]	-5%	·	-4%	-1%
Cc1nc2ccccc2n1/N=C/c1ccc([N+](=O)[O-])s1	-6%	50µM*	-23%	-6	-19%	-33%
O=C1c2ccccc2C(=O)c2cc(N3CCCCC3)ccc21	1%	·	?	?	13µM*	·
CCOc1cc2c3c(c1)C(C)CC(C)(C)N3C(=O)C2=O (stereo not drawn)	-9%	-48%[59 µM]	?	·	-30%	-10%
O=C(CSc1nnc(-c2ccncc2)n1-c1ccccc1)Nc1ccc(C(=O)O)cc1	-17%	50µM*	3%	?	-9%	4%
Cc1nn(-c2ccccc2)c(N)c1N=O	-6%	11%	27%	3	-14%	-15%
CC(=O)OC[C@H]1O[C@@H](n2ncc(=O)[nH]c2=O)[C@H](OC(C)=O)[C@@H]1OC(C)=O	-9%	-15%[59 µM]	27%	1	-2%	-17%
CCCCCC/C(C)=C1/SC(=S)NC1=O	24µM*	?	-27%	-71*	-33%	-9%[57.1 µM]
